Assay results as given in PubChem BioAssay.

system: Sonic hedgehog protein (Shh); test: small-molecule binders of Shh protein, primary screen, biochemical, small-molecule microarray, 635/667 nm fluorescence (AID 1151); conditions: small-molecule microarray binding, 635 nm fluorescence; higher = more signal;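 note: Shh protein binding to compounds spotted on small-molecule microarray slides; score combines spot fluorescence intensity with signal-to-noise across triplicate slides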

How did the composite z-score turn out when `O=C1c2ccccc2[C@](Cc2ccccc2I)(C(=O)NCC(F)(F)F)[C@H](c2ccc(CO)cc2)N1Cc1ccccc1Cl` was run?
The composite z-score was 1.37.

For `C=C(COC)C(=O)CC[C@@H](OC(C)=O)c1ccc(CO)o1`, which composite z-score is on record?
Its composite z-score is 2.14.

For `COc1ccccc1CN1C(=O)c2ccccc2[C@@H](C(=O)NC2CC2)[C@@H]1c1ccc(CO)cc1`, which composite z-score is on record?
Its composite z-score is 1.8.

`COc1ccc(CCNC(=O)[C@@]2(Sc3ccc(C)cc3)CC(=O)N(C(C)C)[C@@H]2c2ccc(CO)cc2I)cc1` was tested. Which composite z-score did it give?
The composite z-score was -0.156.

With `CCC[C@@H]1C[C@@]1(CCC)[C@@H](NS(=O)(=O)c1cccc2cccnc12)c1ccc(Cl)cc1` as the compound, how does the composite z-score read?
Its composite z-score is -1.33.

How did the composite z-score turn out when `CCCC[C@@H]1C[C@H]1[C@@H](NC(=O)c1ccccc1)c1ccc(C(=O)OC)cc1` was run?
Its composite z-score is -1.11.

Which composite z-score does the source give for `[N-]=[N+]=Nc1ccccc1[C@@H]1OC(c2ccc(OCCCO)cc2)=N[C@]1(CCS(=O)(=O)c1ccccc1)C(N)=O` here?
Its composite z-score is -0.398.

`COc1cc2c(cc1O)C(C1CC1)N(Cc1sc3ccccc3c1Cl)CC2` (centres undefined) was tested. Which composite z-score did it give?
Its composite z-score is -0.206.

With `CO[C@H]1O[C@H](CO)[C@@H](OC(=O)Nc2ccccc2)[C@H](OC(=O)Nc2ccccc2)[C@@H]1OC(=O)Nc1ccccc1` as the compound, how does the composite z-score read?
Its composite z-score is 1.48.

`COc1cccc(-c2cccc(=O)o2)c1` was tested. Which composite z-score did it give?
The composite z-score was -0.207.

How did the composite z-score turn out when `C=CCN1C(=O)[C@@]2(CC=C)N=C(c3ccc(OCCCO)cc3)O[C@H]2c2ccccc21` was run?
The composite z-score was 1.47.

How did the composite z-score turn out when `COCCOC(=O)N1C(=O)[C@@]2(c3cc(C#CCC(C(=O)OC)C(=O)OC)ccc31)[C@H](C(=O)Nc1nc3ccccc3s1)[C@H]1C(=O)O[C@H](c3ccccc3)[C@H](c3ccccc3)N1[C@@H]2c1ccccc1OCCO` was run?
The composite z-score was 1.13.

Which composite z-score does the source give for `O=C1N[C@@H](Cc2ccccc2)C(=O)N2[C@@H]1C[C@@H](C(=O)O)[C@H]2c1cccc(OCCO)c1` here?
The composite z-score was 1.77.

Which composite z-score does the source give for `C=CCOC(=O)[C@H]1[C@@H]2C(=O)O[C@@H](c3ccccc3)[C@@H](c3ccccc3)N2[C@@H](c2ccc(OCCOC(=O)[C@H]3C[C@H]4C(=O)N[C@@H](CCCCNC(C)=O)C(=O)N4[C@H]3c3ccc(O)cc3)cc2)[C@]12C(=O)Nc1ccc(I)cc12` here?
The composite z-score was 2.09.
